Assay outcomes as filed in PubChem BioAssay.
LGR2 inh – inhibitors of bursicon-induced LGR2 CRE-luciferase signal, primary screen, cell-based, HEK293, CRE-luciferase reporter, bursicon stimulation | bursicon-stimulated, 4 h | inhibition, % at 9.99 µM | hit rate 0.35% among 380,000 | Drosophila bursicon receptor LGR2 (rickets);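 active = drop in luminescence signal, shown as inhibition above about 50% in the replicate tests, limit read from the data, passing the limit was not always enough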;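 note: agonist challenge used bursicon conditioned medium at about half maximal strength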
TWEAK-Fn14 inh – inhibitors of TWEAK-Fn14 signaling, primary screen, luciferase reporter cells, uHTS; TWEAK-stimulated Fn14 reporter cells, luciferase luminescence, 8 h; AID 1159606, 2016; hit rate 2% among 360,000; inhibition, % at 10 µM; in the data active = inhibition above about 50%
TROY NFkB inh – inhibitors of TROY-driven NF-kB signaling, primary screen, Q293 LMP1-TROYcd cells, NF-kB luciferase, uHTS. Q293 LMP1-TROYcd NF-kB luciferase reporter, 4 h. inhibition, % at 10 µM. hit rate 0.98% among 360,000;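 active = compounds whose plate-normalised and pattern-corrected inhibition of the luciferase reporter signal at the single screening dose is 50% or more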
EWS-Fli inh – EWS/Fli-driven NR0B1 reporter inhibitors, primary screen, A673 cells, NR0B1 luciferase, luminescence, MLPCN library; hit rate 0.67% among 350,000; viability-normalised; AID 651661, 2012; inhibition, % at 12.6 µM;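 active = mean inhibition of at least 50% after viability correction, with every replicate also passing that limit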;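 note: firefly luciferase signal divided by Alamar Blue viability fluorescence both relative to DMSO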
PAX8 reporter – inhibitors of PAX8-driven TPO luciferase reporter, primary screen, RMG-I cells, single concentration. SteadyGlo, 24 h. AID 652154, 2013. inhibition, % at 12.6 µM. hit rate 1.2% among 360,000;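 active = mean replicate inhibition at least 60% with every replicate also reaching 60%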;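 note: luciferase light reporting Pax8 driven TPO promoter activity; plate controls were median of neutral control wells for no effect and mitoxantrone controls for full effect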
An asterisk follows results filed as active; x = no result shown; ! = not active in a repeat. Only some compounds are listed: those with a hit (about 2.8% of all), similar ones and a draw of the others.

SMILES	LGR2 inh	TWEAK-Fn14 inh	TROY NFkB inh	EWS-Fli inh	PAX8 reporter
Cc1ccc(C(=O)/C=C2\NCCNC2=O)cc1	x	15	-28	x	x
CCCC#Cc1ccc([C@@H]2[C@@H](C#N)N(S(=O)(=O)c3cccc(F)c3)[C@H]2CO)cc1	12	x	x	-4	81*
O=C(NC(=S)N1CCCCC1c1cccnc1)c1ccc(F)cc1 (configuration not stated)	10	5	73*	2	2
O=C(c1cc(-c2ccc(Br)cc2)on1)N1CCCCCC1	-98	24	-27	-20	-226
C[C@@H]1CN([C@@H](C)CO)C(=O)c2cc(NS(=O)(=O)c3ccc(Cl)cc3)ccc2O[C@@H](C)CCCCO[C@H]1CN(C)Cc1ccccc1	9	x	x	6	0
CCOc1ccc(NS(=O)(=O)c2cnc(Cl)c(Cl)c2)cc1	18	53*	29	x	3
CC(Oc1ccccc1)C(=O)NNC(=O)c1ccccn1 (configuration not stated)	x	-11	-14	13	75*
COc1ccc(O)c(/C=N/Nc2nc(Nc3ccccc3)nc(-n3nc(C)cc3C)n2)c1	x	60*	-28	x	x
CC1(C)CC(=O)c2cc(C(=O)NCc3ccco3)c(=O)n(-c3ccccc3)c2C1	x	83*	x	x	x
COc1ccc([C@H]2CC(=O)C=C(c3ccnc4ccc(Cl)cc34)C2)cc1	10	52*	39	24	7
C[C@@H]1CCCCO[C@@H](CN(C)C(=O)C2CCCCC2)[C@H](C)CN([C@@H](C)CO)C(=O)c2cc(NS(=O)(=O)c3ccc(Cl)cc3)ccc2O1	23	x	x	-20	81*
Cc1cc(C(=O)COC(=O)c2ccc3c(c2)OCO3)c(C)n1CC1CCCO1 (configuration not stated)	-50	58*	77*	-15	-89
C[C@@H]1CN([C@@H](C)CO)C(=O)c2cc(NS(=O)(=O)c3ccccc3)ccc2O[C@@H](C)CCCCO[C@@H]1CN(C)C	9	x	x	-3	11
COc1ccc(N(CC(=O)NC2CC3CCC2C3)S(=O)(=O)c2ccc(C)cc2)cc1OC (configuration not stated)	-2	6	2	-1	12
O=C(c1cccc(NS(=O)(=O)c2ccc(F)c(F)c2)c1)N1CCN(C(c2ccccc2)c2ccccc2)CC1	x	57*	11	-9	28
C[C@H]1CN([C@@H](C)CO)C(=O)Cc2cc(NC(=O)Nc3ccc(C(F)(F)F)cc3)ccc2O[C@@H]1CN(C)Cc1ccc(-c2ccccc2)cc1	17	x	x	-4	1
CCOc1cc(/C=N\NC(=O)c2ccc(NC(=O)C(C)(C)C)cc2)ccc1OC(=O)c1cccc(C)c1	x	86*	53*	x	x
C[C@@H]1CCCCO[C@@H](CN(C)Cc2ccc(C(F)(F)F)cc2)[C@H](C)CN([C@@H](C)CO)C(=O)c2cc(NS(=O)(=O)c3ccc(Cl)cc3)ccc2O1	23	x	x	18	103*
C[C@@H]1CN([C@@H](C)CO)C(=O)Cc2cc(NS(=O)(=O)c3cccs3)ccc2O[C@H]1CN(C)Cc1ccncc1	4	x	x	-7	4
COc1cccc(-n2nc(C#N)c(Cl)cc2=O)c1	103*	29	83*	58*	98*
C[C@H](CO)N1C[C@H](C)[C@H](CN(C)S(=O)(=O)c2ccc(F)cc2)Oc2ccc(NC(=O)CCCN(C)C)cc2C1=O	3	x	x	2	-9
COc1cccc(-c2cn(CC[C@H]3CC[C@@H](NC(C)=O)[C@H](CO)O3)nn2)c1	3	x	x	-36	20
Cc1ccccc1OCc1nnc(SCC(=O)Nc2ccc3nc(SCC(=O)NC(C)(C)C)sc3c2)n1C	x	89*	x	x	x
CN(C)C(=O)[C@@H]1[C@@H](CO)[C@@H]2Cn3c(ccc(-c4ccccc4F)c3=O)[C@H]1N2C(=O)c1ccccc1	7	x	x	-4	x
C/C(=N\Nc1ccc2nncn2n1)c1ccco1	25	12	-8	-7	9
SMILES	LGR2 inh	TWEAK-Fn14 inh	TROY NFkB inh	EWS-Fli inh	PAX8 reporter
Cc1noc(C)c1NC(=O)N(C)C[C@H]1Oc2ccc(NC(=O)c3ccncc3)cc2CC(=O)N([C@H](C)CO)C[C@H]1C	-13	x	x	-1	-2
O=C(Nc1cc(Sc2nc3ccccc3s2)cc([N+](=O)[O-])c1)c1ccccc1F	x	41	1	x	x
N=c1sc2ccccc2n1-c1ccccc1	x	-28	0	5	x
Cc1ccc(-c2cnc3cc(C)nn3c2)cc1	-11	74*	18	48	-25
Cc1cccc(S(=O)(=O)N2C[C@@H](O)COC[C@@H]3O[C@@H](CC(=O)NCCCN4CCOCC4)CC[C@H]32)c1	3	x	x	-3	-25
O=C(C[C@H]1CC[C@@H](NC(=O)Nc2ccc(C(F)(F)F)cc2)[C@H](CO)O1)NCCN1CCCC1	8	x	x	-11	9
CO[C@H]1CN(C)C(=O)c2ccc(NC(=O)Cc3ccccc3)cc2OC[C@@H](C)N(C(C)=O)C[C@@H]1C	-14	x	x	2	x
O=C(Nc1ccc(F)cc1F)N1CCCN(c2ccc([N+](=O)[O-])cn2)CC1	-16	-16	17	3	7
C[C@@H]1CCCCO[C@H](CN(C)S(=O)(=O)c2ccc(Cl)cc2)[C@H](C)CN([C@H](C)CO)C(=O)c2cc(N(C)C)ccc2O1	-6	x	x	9	68*
N#C[C@@H]1[C@@H](c2ccc(C#CC3CC3)cc2)[C@H](CO)N1S(=O)(=O)c1ccccc1	4	x	x	-23	4
O=C(C[C@H]1C=C[C@@H](NC(=O)NC2CCCCC2)[C@@H](CO)O1)NCc1ccccc1	28	x	x	-10	-17
COCCNC(=O)C[C@H]1CC[C@H]2[C@@H](COC[C@H](O)CN2C(=O)Nc2ccccc2OC)O1	2	x	x	x	x
COc1ccc(S(=O)(=O)Nc2ccc3c(c2)C(=O)N([C@@H](C)CO)C[C@H](C)[C@@H](CN(C)Cc2ccc(C(F)(F)F)cc2)OCCCC[C@H](C)O3)cc1	16	x	x	25	106*
Cc1ccc(NS(=O)(=O)c2ccc(Cl)c(C(=O)Nc3ccccc3-c3nc4ccccc4[nH]3)c2)cc1C	-21	91*	39	x	11
NC(=S)NN=Cc1nccc2ccccc12	18	77*	31	11	55
Cc1ccc(-c2cnc3c(Cl)c(C)nn3c2)cc1	57*	75*	10	53*	-78
C[C@@H]1CN([C@@H](C)CO)C(=O)c2cccc(NC(=O)c3cnccn3)c2O[C@@H]1CN(C)S(=O)(=O)c1ccc(Cl)cc1	-3	x	x	6	x
O=C(Nc1cccc(-c2nnn(CC(=O)N3CCc4ccccc4C3)n2)c1)C1CCC1	8	-4	-14	-6	x
CO[C@H]1CN(C)C(=O)c2cc(NC(=O)Nc3cc(F)ccc3F)ccc2OC[C@H](C)NC[C@@H]1C	23	x	x	9	22
